According to PubChem BioAssay (Tox21):
Inconclusive results are not listed. The source made the active and inactive calls. Unless noted, the call rests on the fitted dose curve.

What was measured:
[1] = qHTS assay to identify small molecule antagonists of the sonic hedgehog signaling (Shh) pathway (AID 1259369); further: nearly all actives have a fitted effect of over 45% in size; further: potency means the concentration at half of the fitted maximal effect
How it was run: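 Conditioned medium drives Shh signalling in 3T3Gli1-Luc cells; compounds in DMSO co-applied, 24hr at 37 C, then luciferase luminescence.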

[2] = biological target: Estrogen receptor beta (Homo sapiens) (UniProt Q92731); assay: qHTS assay to identify small molecule agonists of the estrogen receptor beta (ER-beta) signaling pathway (AID 1259377; active means well fitted activation curve with a large enough effect in the signal ratio in the repeat runs, not every such curve was filed as active; the % refers to the signal ratio; further: potency means the concentration at half of the fitted maximal effect)
Estrogen receptor beta (Homo sapiens), sequence (Q92731 whole entry, looked up): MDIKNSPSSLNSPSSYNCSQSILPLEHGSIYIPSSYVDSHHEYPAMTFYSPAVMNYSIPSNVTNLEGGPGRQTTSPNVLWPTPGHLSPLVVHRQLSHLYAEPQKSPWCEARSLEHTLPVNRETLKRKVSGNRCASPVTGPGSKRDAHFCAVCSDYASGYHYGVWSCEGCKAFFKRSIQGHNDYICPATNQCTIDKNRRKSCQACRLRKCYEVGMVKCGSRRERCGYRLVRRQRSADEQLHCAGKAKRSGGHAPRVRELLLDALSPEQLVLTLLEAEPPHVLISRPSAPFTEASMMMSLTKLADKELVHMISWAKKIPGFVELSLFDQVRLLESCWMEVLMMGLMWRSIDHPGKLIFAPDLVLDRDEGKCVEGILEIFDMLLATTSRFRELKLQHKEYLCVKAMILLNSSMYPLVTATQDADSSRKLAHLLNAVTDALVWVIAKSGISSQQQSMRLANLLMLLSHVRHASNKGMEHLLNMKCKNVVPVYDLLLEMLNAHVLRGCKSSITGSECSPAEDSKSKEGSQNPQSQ
How it was run: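 Beta-lactamase reporter readout: fluorescence of LiveBLAzer B/G FRET substrate after 2 h at room temperature, following 16 h compound treatment of ER-beta-UAS-bla HEK293T cells at 37C in 2% charcoal-stripped FBS medium.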

[3] = qHTS assay to identify small molecule agonists of the androgen receptor (AR) signaling pathway in the presence of an antagonist - cell viability counter screen (AID 1259379; active means well fitted curve in the direction sought with a large enough effect in the repeat runs; an effect the other way counts as inactive or inconclusive; further: nearly all actives have a fitted effect of over 25% in size; further: potency means the concentration at half of the fitted maximal effect;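 on activity change, negative = cytotoxicity: MDA-kb2 human breast cancer cells carrying an MMTV luciferase reporter; series mostly up to about 92 µM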)
How it was run: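 A CellTiter-Fluor read-out measured viability of MDA-kb2 reporter cells (MMTV promoter with AR and GR response elements). Treatment: nilutamide 3.0uM final with compounds at 15 concentrations, 16 hr, 37C, 0% CO2.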

[4] = qHTS assay to identify small molecule agonists of the estrogen receptor beta (ER-beta) signaling pathway - cell viability counter screen (AID 1259380; active means well fitted curve in the direction sought with a large enough effect in the repeat runs; an effect the other way counts as inactive or inconclusive; further: nearly all actives have a fitted effect of over 30% in size; further: potency means the concentration at half of the fitted maximal effect)
How it was run: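 Cells used were ER-beta-UAS-bla HEK293T in medium with 2% charcoal-stripped FBS. They were treated for 16 hr at 37C. Viability came from CellTiter-Glo luminescence.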

[5] = qHTS assay to identify small molecule antagonists of the estrogen receptor beta (ER-beta) signaling pathway - cell viability counter screen (AID 1259382; active means well fitted curve in the direction sought with a large enough effect in the repeat runs; an effect the other way counts as inactive or inconclusive; further: series mostly up to about 92 µM; nearly all actives have a fitted effect of over 55% in size)
How it was run: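 Agonist-stimulated (1nM E2) ER-beta-UAS-bla HEK293T cells are incubated with library compounds for 16 hr at 37C. Cell viability is then assessed in the reporter-assay wells by adding CellTiter-Glo and reading luminescence after 30 min.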

[6] = biological target: Estrogen receptor (Homo sapiens) (UniProt P03372); assay: qHTS assay to identify small molecule agonists of the estrogen receptor alpha (ER-alpha) signaling pathway in the presence of an antagonist (AID 1259383); further: top concentration of the series differs between compounds; nearly all actives have a fitted effect of over 15% in size
Estrogen receptor (Homo sapiens), sequence (P03372 whole entry, looked up): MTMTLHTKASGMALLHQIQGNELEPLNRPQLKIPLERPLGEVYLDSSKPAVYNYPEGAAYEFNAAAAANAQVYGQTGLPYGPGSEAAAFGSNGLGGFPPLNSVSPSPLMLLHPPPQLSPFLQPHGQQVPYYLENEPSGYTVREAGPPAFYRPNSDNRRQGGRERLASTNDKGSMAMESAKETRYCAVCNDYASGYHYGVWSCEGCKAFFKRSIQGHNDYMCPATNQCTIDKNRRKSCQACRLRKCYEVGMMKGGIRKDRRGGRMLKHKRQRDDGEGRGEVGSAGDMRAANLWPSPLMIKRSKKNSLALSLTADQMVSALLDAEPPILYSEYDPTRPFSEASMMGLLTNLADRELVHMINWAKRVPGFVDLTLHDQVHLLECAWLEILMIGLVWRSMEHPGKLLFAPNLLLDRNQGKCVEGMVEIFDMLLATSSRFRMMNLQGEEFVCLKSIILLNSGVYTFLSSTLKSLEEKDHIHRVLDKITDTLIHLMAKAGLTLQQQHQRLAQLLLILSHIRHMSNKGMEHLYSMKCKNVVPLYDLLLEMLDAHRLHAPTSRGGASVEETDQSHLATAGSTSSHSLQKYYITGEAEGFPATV
How it was run: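 Using VM7Luc4E2 cells seeded 24hr before treatment, antagonist ICI-182,780 (10.0nM final) was added, followed by compounds at 15 concentrations. Plates incubated 22hr; ONE-Glo luminescence quantified reporter activity.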

[7] = qHTS assay to identify small molecule agonists or antagonists of the thyroid stimulating hormone receptor (TSHR) signaling pathway - wild type cell line counter screen (AID 1259384)
How it was run: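 Wild-type HEK293 cells were plated 18 h at 37 C/5% CO2, pin-dosed with compound plus Ro20-1724 medium, held 30 min at room temperature, then given cAMP-d2 and anti-cAMP-cryptate; fluorescence was read after 1 h. Fifteen concentrations, triplicate.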

[8] = biological target: Thyrotropin receptor (Homo sapiens) (UniProt P16473); assay: qHTS assay to identify small molecule antagonists of the thyroid stimulating hormone receptor (TSHR) signaling pathway (AID 1259385); further: nearly all actives have a fitted effect of over 20% in size; further: potency means the concentration at half of the fitted maximal effect
Thyrotropin receptor (Homo sapiens), sequence (P16473 whole entry, looked up): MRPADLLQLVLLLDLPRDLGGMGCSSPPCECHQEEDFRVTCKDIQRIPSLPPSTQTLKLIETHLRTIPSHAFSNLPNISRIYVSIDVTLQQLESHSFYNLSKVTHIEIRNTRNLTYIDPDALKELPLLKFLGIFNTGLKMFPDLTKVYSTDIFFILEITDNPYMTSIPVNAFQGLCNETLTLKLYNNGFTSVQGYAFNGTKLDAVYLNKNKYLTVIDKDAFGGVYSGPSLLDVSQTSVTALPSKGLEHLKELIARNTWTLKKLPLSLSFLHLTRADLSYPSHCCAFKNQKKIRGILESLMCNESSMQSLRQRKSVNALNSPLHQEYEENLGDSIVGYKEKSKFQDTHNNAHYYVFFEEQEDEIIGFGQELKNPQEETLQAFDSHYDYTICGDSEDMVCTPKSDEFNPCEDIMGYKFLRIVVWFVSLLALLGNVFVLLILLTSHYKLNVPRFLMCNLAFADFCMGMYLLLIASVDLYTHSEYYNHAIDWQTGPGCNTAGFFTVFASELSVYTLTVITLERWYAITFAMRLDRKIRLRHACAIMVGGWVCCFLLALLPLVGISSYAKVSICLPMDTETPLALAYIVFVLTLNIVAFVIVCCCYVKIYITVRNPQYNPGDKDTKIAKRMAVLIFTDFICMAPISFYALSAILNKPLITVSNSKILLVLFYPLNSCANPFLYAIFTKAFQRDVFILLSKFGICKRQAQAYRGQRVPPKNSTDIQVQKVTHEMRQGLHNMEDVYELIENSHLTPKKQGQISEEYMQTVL
How it was run: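 TSHR-HEK293 cells were plated and held 18 h at 37C/5% CO2, then given compound plus Ro20-1724 and stimulated with TSH at 1.5 ng/mL final. After 30 min at room temperature, cAMP was detected with cAMP-d2/anti-cAMP-cryptate (1 h) by fluorescence.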

[9] = biological target: Estrogen receptor beta (Homo sapiens) (UniProt Q92731); assay: qHTS assay to identify small molecule antagonists of the estrogen receptor beta (ER-beta) signaling pathway (AID 1259378; active means well fitted inhibition curve with a large enough effect in the signal ratio in the repeat runs, not every such curve was filed as active; the % refers to the signal ratio)
How it was run: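 ER-beta-UAS-bla HEK293T (GripTite) cells in 2% charcoal-stripped FBS medium were preincubated 6 hr at 37C, dosed with compound, then stimulated with 1 nM E2 (final) for 16 hr; beta-lactamase reporter read by B/G FRET fluorescence after 2 hr substrate loading.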

[10] = biological target: Androgen receptor (Homo sapiens) (UniProt P10275); assay: qHTS assay to identify small molecule agonists of the androgen receptor (AR) signaling pathway in the presence of an antagonist (AID 1259381); further: nearly all actives have a fitted effect of over 15% in size
Androgen receptor (Homo sapiens), sequence (P10275 whole entry, looked up): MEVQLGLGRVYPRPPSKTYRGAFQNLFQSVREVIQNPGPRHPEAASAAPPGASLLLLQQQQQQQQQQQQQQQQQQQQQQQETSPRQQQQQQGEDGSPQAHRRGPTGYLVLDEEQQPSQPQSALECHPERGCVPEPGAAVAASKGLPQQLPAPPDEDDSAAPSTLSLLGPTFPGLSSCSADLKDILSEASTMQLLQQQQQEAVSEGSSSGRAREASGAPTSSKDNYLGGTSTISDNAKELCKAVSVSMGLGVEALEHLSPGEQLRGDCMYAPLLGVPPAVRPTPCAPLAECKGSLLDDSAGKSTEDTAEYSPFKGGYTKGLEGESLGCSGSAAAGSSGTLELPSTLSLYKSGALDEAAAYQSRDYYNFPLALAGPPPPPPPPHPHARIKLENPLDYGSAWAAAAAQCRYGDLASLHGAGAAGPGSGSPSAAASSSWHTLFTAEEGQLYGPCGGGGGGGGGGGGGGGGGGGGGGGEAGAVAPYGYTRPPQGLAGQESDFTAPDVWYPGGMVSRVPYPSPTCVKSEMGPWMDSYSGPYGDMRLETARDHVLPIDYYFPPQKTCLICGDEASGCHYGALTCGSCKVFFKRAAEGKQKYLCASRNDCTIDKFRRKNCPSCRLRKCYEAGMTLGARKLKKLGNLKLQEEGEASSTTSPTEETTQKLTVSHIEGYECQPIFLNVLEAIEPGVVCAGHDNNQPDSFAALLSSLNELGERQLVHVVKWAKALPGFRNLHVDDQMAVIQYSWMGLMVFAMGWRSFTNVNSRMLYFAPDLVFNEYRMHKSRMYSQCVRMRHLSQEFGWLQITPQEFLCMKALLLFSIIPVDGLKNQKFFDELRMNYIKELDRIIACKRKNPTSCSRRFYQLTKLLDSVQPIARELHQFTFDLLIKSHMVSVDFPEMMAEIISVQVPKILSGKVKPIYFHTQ
How it was run: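 Using human MDA-kb2 cells with an MMTV promoter–luciferase construct (AR and GR response elements), agonist activity is scored under 3.0uM nilutamide (final) co-treatment; 16hr incubation, 37C, luminescence readout via ONE-Glo.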
On the % scale 0 is the no-effect control and ±100 the full control effect.

O=Cc1c(Cl)cccc1Cl
inactive: Potency [1] | Potency [2] | Potency [3] | Potency [4] | Potency [5] | Potency [6] | outcome [7] | Potency [8]

CCCCOC(=O)CCS
inactive: Potency [1] | Potency [2] | Potency [3] | Potency [4] | Potency [5] | Potency [6] | outcome [7] | Potency [8]

CCC(Cc1ccccc1)(C(=O)c1ccc(N2CCOCC2)cc1)N(C)C (stereo unspecified)
inactive: Potency [2] | Potency [9] | Potency [5] | Potency [6] | outcome [7] | Potency [8]
active: Potency [1] 19.3 µM

COCCOC
active: Potency [1] 4.13 µM
inactive: Potency [2] | Potency [9] | Potency [5] | outcome [7] | Potency [8]

CN(C(=O)C(Cl)Cl)c1ccc(OC(=O)c2ccco2)cc1
inactive: Potency [1] | Potency [2] | Potency [3] | Potency [4] | Potency [10] | Potency [5] | outcome [7] | Potency [8]

CC[C@H](NC(=O)c1cc(F)ccc1NS(=O)(=O)c1cccc2cccnc12)c1ccccc1
inactive: Potency [1] | Potency [2] | Potency [3] | Potency [6] | Potency [8]

CCC(=O)Oc1ccc(/C(CC)=C(\CC)c2ccc(OC(=O)CC)cc2)cc1
active: Potency [1] 24.3 µM | Potency [2] 0.0017 µM
inactive: Potency [3] | Potency [5] | outcome [7] | Potency [8]

CCCCC(CC)C(=O)OCCOCCOCCOCCOC(=O)C(CC)CCCC (stereo unspecified)
inactive: Potency [1] | Potency [2] | Potency [3] | Potency [5] | Potency [6] | outcome [7]

Cc1cc(O)c2c(O)c3c(O)cccc3cc2c1
inactive: Potency [1] | Potency [2] | Potency [4] | Potency [10] | Potency [5] | outcome [7] | Potency [8]

CCC(C(=O)OCCOCCN(CC)CC)c1ccccc1 (stereo unspecified)
inactive: Potency [1] | Potency [2] | Potency [3] | Potency [5] | Potency [6]

Cc1ccnc2ccccc12
active: Potency [1] 48.4 µM
inactive: Potency [2] | Potency [3] | Potency [4] | Potency [5] | outcome [7] | Potency [8]

CN1Cc2cc(C(=O)N3CCC(C4CCNCC4)CC3)ccc2N[C@@H](CC(=O)O)C1=O
inactive: Potency [1] | Potency [2] | Potency [3] | Potency [4] | Potency [5] | outcome [7] | Potency [8]

CCCCCCCCCCCCCCC[C@H](O)[C@@H](N)CO
inactive: Potency [1] | Potency [2] | Potency [3] | Potency [10] | Potency [5] | outcome [7]
active: Potency [8] 26.6 µM

Nc1nc(Cl)nc2c1ncn2[C@@H]1O[C@H](CO)[C@@H](O)[C@@H]1F
inactive: Potency [2] | Potency [3] | Potency [4] | Potency [5] | outcome [7] | Potency [8]
active: Potency [1] 0.841 µM

CO[C@H]1O[C@H](CO)[C@@H](O)[C@H](O)[C@H]1O
inactive: Potency [1] | Potency [2] | Potency [3] | Potency [5] | outcome [7] | Potency [8]

CC(=O)OCC(=O)[C@@]12OC(C)(C)O[C@@H]1C[C@H]1[C@@H]3C[C@H](F)C4=CC(=O)C=C[C@]4(C)[C@@]3(F)[C@@H](O)C[C@@]12C
inactive: Potency [1] | Potency [2] | Potency [3] | Potency [4] | Potency [5] | outcome [7]

O=S(=O)(c1ccccc1)c1ccc(Cl)cc1
inactive: Potency [1] | Potency [2] | Potency [3] | Potency [4] | Potency [5] | Potency [6] | outcome [7] | Potency [8]

CCCCCCCCCCCC[N+](C)(C)CCCS(=O)(=O)[O-]
inactive: Potency [1] | Potency [2] | Potency [3] | Potency [5] | Potency [6] | outcome [7] | Potency [8]

CC1CN(c2cc3c(cc2F)c(=O)c(C(=O)O)cn3-c2ccc(F)cc2F)CCN1 (stereo unspecified)
inactive: activity change, negative = inhibition [1] 30.3% [at 8.39 µM] | activation [2] -1.89% [at 8.39 µM] | activity change, negative = cytotoxicity [3] 0.826% [at 8.39 µM] | activity change, negative = cytotoxicity [5] 1.64% [at 8.39 µM] | cAMP activity change [7] -5.92% [at 8.39 µM] | activity change, negative = inhibition [8] -6.71% [at 8.39 µM]

c1cc[c]([Bi]([c]2ccccc2)[c]2ccccc2)cc1
active: Potency [1] 13.7 µM
inactive: Potency [2] | Potency [3] | Potency [5] | Potency [6] | outcome [7] | Potency [8]

CCCCCCCCCCCCCCCCBr
inactive: activity change, negative = inhibition [1] 18.7% [at 19 µM] | activation [2] 0.819% [at 19 µM] | activity change, negative = cytotoxicity [3] 1.54% [at 19 µM] | activity change, negative = cytotoxicity [5] -0.0957% [at 19 µM] | activation [6] -0.645% [at 19 µM] | cAMP activity change [7] -0.461% [at 18.9 µM] | activity change, negative = inhibition [8] -0.923% [at 19 µM]

CC(=O)Oc1ccc2c(c1)CC[C@@H]1[C@@H]2CC[C@]2(C)[C@@H](O)CC[C@@H]12
active: Potency [1] 1.19 µM | Potency [2] 0.0008 µM
inactive: Potency [3] | Potency [4] | Potency [5] | outcome [7] | Potency [8]

NC(=O)N(O)[C@@H]1COc2cc(OCc3ccccc3)ccc21
inactive: Potency [1] | Potency [2] | Potency [3] | Potency [4] | Potency [5] | outcome [7] | Potency [8]

Cn1c(=O)c2c(ncn2CC(=O)O)n(C)c1=O
inactive: Potency [1] | Potency [2] | Potency [3] | Potency [10] | Potency [5] | outcome [7] | Potency [8]

O=C(CCC1CCN(Cc2ccccc2)CC1)c1ccc2c(c1)NCCCC2
active: Potency [1] 10.6 µM | Potency [3] 29.8 µM
inactive: Potency [2] | Potency [10] | Potency [5] | Potency [6] | outcome [7]

CCc1nn(CCCN2CCN(c3cccc(Cl)c3)CC2)c(=O)n1CCOc1ccccc1
active: Potency [1] 15 µM | Potency [3] 29.8 µM
inactive: Potency [2] | Potency [6] | outcome [7]

Cc1c(C(=O)NN2CCCCC2)nn(-c2ccc(Cl)cc2Cl)c1-c1ccc(Cl)cc1
inactive: Potency [1] | Potency [2] | Potency [3] | Potency [10] | Potency [5] | Potency [6] | outcome [7] | Potency [8]

CC(C)(C)C(=O)C(Oc1ccc(Cl)cc1)n1ccnc1 (stereo unspecified)
active: Potency [4] 1.19 µM
inactive: Potency [1] | Potency [2] | Potency [3] | Potency [5] | outcome [7] | Potency [8]

COC(=O)Nc1nc2ccc(C(=O)c3cccs3)cc2[nH]1
active: Potency [1] 0.335 µM
inactive: Potency [2] | Potency [3] | Potency [4] | Potency [5] | outcome [7] | Potency [8]
